{"source": "PubChem BioAssay (NCATS)", "key": {"[1]": {"tested_on": "HIV-1 nucleocapsid protein NCp7 (binding to TG oligonucleotide)", "experiment": "HIV Nucleocapsid (AID 346);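 further: potency is for inhibitors that block NC binding and lower polarization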", "details": "HIV-1 NC / fluorescein-TGTGTGTG probe, fluorescence polarization", "method_in_brief": "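NCp7 100 nM + fluorescein TG4xF 10 nM; Hepes pH 7.5/250mM NaCl/1uM ZnCl2/0.004% PEG 20000; 1 hr RT; FP, 45 s exposure; oligo-only wells as negative control.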"}, "[2]": {"target": "Endonuclease 4 (Escherichia coli (strain K12)) (UniProt P0A6C1)", "experiment": "Counterscreen for APE1 Inhibitors: qHTS Assay for Inhibitors of Endonuclease IV (AID 2565; active means well fitted curve in the direction sought with a large enough effect; an effect the other way counts as inactive or inconclusive)", "details": "E. coli Endo IV, fluorogenic AP-site DNA cleavage; series mostly up to 27.1 µM", "method_in_brief": "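Read-out: fluorescence rise (ex 525/em 598 nm) from incision of a TAMRA/BHQ-2 double-stranded THF abasic-site substrate (50 nM), measured kinetically; third-minus-first read difference gave reaction progress. Enzyme 2 nM.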"}, "[3]": {"target": "DNA repair nuclease/redox regulator APEX1 (Homo sapiens) (UniProt P27695)", "sequence (P27695 whole entry, looked up)": "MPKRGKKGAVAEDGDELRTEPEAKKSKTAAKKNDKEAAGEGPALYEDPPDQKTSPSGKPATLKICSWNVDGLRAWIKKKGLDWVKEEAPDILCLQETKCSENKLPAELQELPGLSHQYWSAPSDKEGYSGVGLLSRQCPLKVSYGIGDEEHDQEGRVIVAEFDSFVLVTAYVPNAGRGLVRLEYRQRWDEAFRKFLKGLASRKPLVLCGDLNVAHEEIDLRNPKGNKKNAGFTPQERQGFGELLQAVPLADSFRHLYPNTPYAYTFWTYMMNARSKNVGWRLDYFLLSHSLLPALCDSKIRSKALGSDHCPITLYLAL", "experiment": "Confirmation qHTS Assay for Inhibitors of the Human Apurinic/apyrimidinic Endonuclease 1 (APE1) (AID 2572; active means well fitted curve in the direction sought with a large enough effect; an effect the other way counts as inactive or inconclusive; further: nearly all actives have a fitted effect of over 30% in size)", "details": "purified APE1, fluorogenic abasic-site DNA cleavage", "method_in_brief": "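APE1 preincubated 15 min RT with compound; 50 nM TAMRA/BHQ-2 THF-abasic duplex added; kinetic fluorescence, 3 reads at 60 s intervals, Ex 525/Em 598; progress = read 3 minus read 1.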"}, "[4]": {"target": "Tyrosyl-DNA phosphodiesterase 1 (Homo sapiens) (UniProt Q9NUW8)", "sequence (Q9NUW8 whole entry, looked up)": "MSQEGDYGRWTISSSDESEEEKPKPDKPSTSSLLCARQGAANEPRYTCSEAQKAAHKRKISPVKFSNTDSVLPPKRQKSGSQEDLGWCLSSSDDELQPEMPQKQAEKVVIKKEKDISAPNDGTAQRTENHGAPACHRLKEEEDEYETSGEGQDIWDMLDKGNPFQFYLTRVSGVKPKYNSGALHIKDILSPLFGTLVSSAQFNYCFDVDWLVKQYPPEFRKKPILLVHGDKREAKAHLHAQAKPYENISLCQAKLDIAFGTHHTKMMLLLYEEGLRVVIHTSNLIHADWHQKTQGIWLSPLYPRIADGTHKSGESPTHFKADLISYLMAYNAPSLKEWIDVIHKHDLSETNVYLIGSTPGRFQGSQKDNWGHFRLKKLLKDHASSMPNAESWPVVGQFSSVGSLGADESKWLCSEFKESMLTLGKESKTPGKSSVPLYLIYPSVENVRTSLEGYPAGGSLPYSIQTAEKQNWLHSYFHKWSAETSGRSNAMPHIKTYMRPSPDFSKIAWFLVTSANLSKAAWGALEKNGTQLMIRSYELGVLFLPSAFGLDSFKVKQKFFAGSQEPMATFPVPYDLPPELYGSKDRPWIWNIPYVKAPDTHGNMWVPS", "experiment": "Confirmation Assay for Inhibitors of Tyrosyl-DNA Phosphodiesterase (TDP1) (AID 489007; active means well fitted curve in the direction sought with a large enough effect; an effect the other way counts as inactive or inconclusive; further: nearly all actives have a fitted effect of over 40% in size)", "details": "recombinant human TDP1 enzymatic activity, dose-response", "method_in_brief": "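Loss of AlphaScreen signal reports Tdp1 cleavage of a dual-labelled DNA substrate. Conditions: 1 nM E. coli-derived enzyme, 15 nM substrate, 15 min compound preincubation, 5 min reaction, 10 min bead incubation, all at room temperature.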"}, "[5]": {"experiment": "Counterscreen for APE1 Inhibitors: Fluorescent Dye Displacement Assay (AID 2564; active means well fitted curve in the direction sought with a large enough effect; an effect the other way counts as inactive or inconclusive)", "details": "DNA fluorescent dye displacement counterscreen, fluorescence; series mostly up to 28.5 µM", "method_in_brief": "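Reaction mixture of 250 nM Thiazole Orange and 50 nM double-stranded abasic-site DNA was dispensed, compounds were pin-transferred, and fluorescence was read at endpoint (480 nm ex, 540 nm em). Reduced fluorescence indicated dye displacement by DNA binding.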"}}, "note": "Unmarked numbers belong to inactive results. Results filed as inconclusive are left out. The list shows a part of the results. Calls of active or inactive are those of the source. Unless noted, how the calls were made is not given here. Potency means the concentration at half of the fitted maximal effect.", "data": [{"smiles": "COc1ccc(-c2nc3cnc(N4CCOCC4)nc3n(CCC#N)c2=O)cc1", "values": [{"measurement": "Potency", "setting": "[1]", "result": "> 20", "unit": "µM"}]}, {"smiles": "COC(=O)N1CCC2(CCN(C(=O)Nc3ccc(OC)cc3)CC2)CC1", "values": [{"measurement": "Potency", "setting": "[1]", "result": "> 20", "unit": "µM"}]}, {"smiles": "O=C(Nc1ccccc1)N1CCCC2(CCN(S(=O)(=O)c3ccccc3)CC2)C1", "values": [{"measurement": "Potency", "setting": "[1]", "result": "> 20", "unit": "µM"}]}, {"smiles": "O=C(O)c1cc[c]([Sb](=[O])([OH])[OH])cc1[N+](=O)[O-]", "values": [{"measurement": "Potency", "setting": "[2]", "result": "10 µM (active)"}, {"measurement": "Potency", "setting": "[3]", "result": "0.0562 µM (active)"}, {"measurement": "Potency", "setting": "[4]", "result": "2 µM (active)"}]}, {"smiles": "O=C(OCC1O[C@@H](OC(=O)c2cc(O)c(O)c(O)c2)[C@@H](OC(=O)c2cc(O)c(O)c(O)c2)[C@@H](OC(=O)c2cc(O)c(O)c(O)c2)[C@@H]1OC(=O)c1cc(O)c(O)c(O)c1)c1cc(O)c(O)c(O)c1", "note": "(some centres undefined)", "values": [{"measurement": "Potency", "setting": "[5]", "result": "3.98 µM (active)"}, {"measurement": "Potency", "setting": "[3]", "result": "0.0063 µM (active)"}]}, {"smiles": "COc1cccc(Cn2c(=O)c(-c3ccccc3)nc3cnc(OC)nc32)c1", "values": [{"measurement": "Potency", "setting": "[1]", "result": "> 20", "unit": "µM"}]}, {"smiles": "COc1cccc(-c2nccc(NCc3cccnc3)n2)c1", "values": [{"measurement": "Potency", "setting": "[1]", "result": "> 20", "unit": "µM"}]}, {"smiles": "COc1cccc(-c2cncnc2NCc2cccnc2)c1", "values": [{"measurement": "Potency", "setting": "[1]", "result": "> 20", "unit": "µM"}]}, {"smiles": "Cn1c(=O)c(-c2cc(F)cc(F)c2)nc2cncnc21", "values": [{"measurement": "Potency", "setting": "[1]", "result": "> 20", "unit": "µM"}]}, {"smiles": "COc1cccc(Cn2c(=O)c(-c3cc(F)cc(F)c3)nc3cnc(OC)nc32)c1", "values": [{"measurement": "Potency", "setting": "[1]", "result": "> 20", "unit": "µM"}]}, {"smiles": "O=S(=O)(c1ccccc1)N1CCC2(CCN(Cc3ccccc3)CC2)CC1", "values": [{"measurement": "Potency", "setting": "[1]", "result": "> 20", "unit": "µM"}]}]}
